This is one part of the list. Calls of active or inactive are those of the source.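 Rule for the calls: active = EC50 under a set limit for hydrogen peroxide production with the reducing agent DTT present; inactive = the rest.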
Experiment: DTT-dependent H2O2 generation by redox cyclers, dose response, artefact control for MLSCN library redox annotation, biochemical, 10-point concentration response, NIH library profiling (AID 1234)
Conditions: DTT-dependent redox cycling H2O2, phenol red-HRP absorbance; activation: H2O2 generation, at 50 µM, stronger effect = higher value

## CCOC(=O)c1c(C)[nH]c2c1-c1ccccc1C(=O)C2=O
  EC50: 430 nM (active)
  activation: 129%

Source: PubChem BioAssay AID1234 (University of Pittsburgh Molecular Library Screening Center, 2008)
